Compound activity: PubChem BioAssay, NMMLSC
RGS8-Gao: modulates binding of RGS8 to human Galphao | 220,000 tested, 0.34% active | AID 1423 | response (percent of control binding), % at 10 µM | multiplexed bead flow cytometry; actives lie on both sides; in the data active = response below about 60% or above about 140%; inactive = in between;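 note: Galphao activated as the GDP aluminium fluoride complex binding bead-coupled RGS8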
Target sequence (P09471 whole entry, looked up): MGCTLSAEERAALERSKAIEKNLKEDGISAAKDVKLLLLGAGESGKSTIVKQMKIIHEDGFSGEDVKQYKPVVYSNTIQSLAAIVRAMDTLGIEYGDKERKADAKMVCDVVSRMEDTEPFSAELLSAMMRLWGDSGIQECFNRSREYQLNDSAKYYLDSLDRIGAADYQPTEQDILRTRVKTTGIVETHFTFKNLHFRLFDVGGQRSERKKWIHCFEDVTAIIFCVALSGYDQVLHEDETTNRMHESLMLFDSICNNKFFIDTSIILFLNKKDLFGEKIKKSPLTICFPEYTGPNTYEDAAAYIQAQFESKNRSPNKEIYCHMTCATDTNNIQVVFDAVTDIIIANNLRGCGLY
RGS7-Gao: regulators of human RGS7-Galphao interaction; binding response (% of control), % at 10 µM; AID 1439; P09471; Multiplexed bead flow cytometry, RGS7-Galphao binding; actives lie on both sides; 220,000 tested, 0.35% active; in the data active = binding response below about 49% or above about 150%; inconclusive = no clear call, values can overlap the other calls; inactive = in between;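 note: fluorescent Galphao held in activated GDP-AlF4 state binding bead-coupled RGS7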
GSH fluor: compound fluoresces at 488/530 nm on GSH beads | GSH beads flow cytometry, compound fluorescence 488/530 nm; active compounds read high | fluorescence (KMESF) at 10 µM | 190,000 tested, 0.25% active | AID 1776; in the data active = fluorescence above about 89;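 note: glutathione beads carrying GST-tagged Bcl family fusion proteins plus one bare bead set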
RGS16-Gao HTS: modulates binding between human RGS16 and Galphao; binding response (% of control), % at 10 µM; 220,000 tested, 0.38% active; O15492+P09471; bead-based flow cytometry RGS16-Galphao binding, fluorescence; actives lie on both sides;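 note: Galphao activated by GDP with aluminum fluoride before binding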
Target sequence (O15492 whole entry, looked up): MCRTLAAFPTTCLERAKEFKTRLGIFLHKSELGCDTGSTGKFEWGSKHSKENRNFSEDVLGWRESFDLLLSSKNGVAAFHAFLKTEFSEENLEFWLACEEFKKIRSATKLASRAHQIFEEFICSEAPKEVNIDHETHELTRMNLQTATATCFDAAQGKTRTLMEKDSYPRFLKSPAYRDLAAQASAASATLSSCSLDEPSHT
Target sequence (P09471 whole entry, looked up): as the sequence (P09471 whole entry, looked up) above
Avidin bead fluor: avidin bead compound fluorescence profile; Avidin beads, compound fluorescence 488/530 nm, flow cytometry; active compounds read high; fluorescence (KMESF) at 10 µM; 220,000 tested, 0.38% active; AID 1775; in the data active = fluorescence above about 47
RGS4-Gao reg: modulates binding of RGS4 to human Galphao. 220,000 tested, 0.33% active. Multiplexed bead flow cytometry; actives lie on both sides. AID 1415. binding response (% of control), % at 10 µM; in the data active = binding response below about 49% or above about 150%; inactive = in between;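 note: fluorescent Galphao activated with aluminum fluoride binding bead-coupled RGS4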
RGS-Gao: modulates binding between human RGS4 and Galphao; shares compounds with RGS16-Gao HTS; multiplexed bead flow cytometry, RGS–Galpha-o binding; RGS4–Galpha-o binding response, % at 10 µM; 1,600 tested, 99% active; AID 1504;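 note: fluorescently labeled Galpha-o bound to GDP with aluminium fluoride binding biotinylated RGS beads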
Biotin-avidin: counter-screen: compounds disrupting biotin binding to avidin beads; shares compounds with RGS16-Gao HTS; streptavidin beads, fluorescein-biotin binding, flow cytometry; inhibition, % at 10 µM; 1,700 tested, under 10 active; AID 1783;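 active = inhibition above 50%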;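 note: median green fluorescence of gated singlet beads compared with DMSO control wells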
RGS8-Gao single: confirmation of regulators of human RGS8-Galphao interaction; bead-based flow cytometry RGS8-Galphao binding, fluorescence; actives lie on both sides; binding response (% of control), % at 10 µM; shares compounds with RGS16-Gao HTS; 1,700 tested, 3% active; in the data active = binding response below about 72% or above about 130%; inactive = in between;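 note: Galphao activated as GDP AlF4 complex before binding bead RGS8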
RGS7-Gao single: confirmation of regulators of human RGS7-Galphao interaction; 1,700 tested, 7.8% active; response (percent of control binding), % at 10 µM; shares compounds with RGS16-Gao HTS; bead-based flow cytometry RGS7-Galphao binding; actives lie on both sides; in the data active = response below about 75% or above about 130%; inactive = in between;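 note: fluorescent Galphao activated with GDP and aluminum fluoride binding bead-coupled RGS7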
RGS16-Gao single: RGS16-Galphao interaction regulation, single point confirmation | shares compounds with RGS16-Gao HTS | bead-based flow cytometry, RGS16-Galphao binding; actives lie on both sides | response (% of control binding), % at 10 µM | 1,700 tested, 4% active; in the data active = response below about 74% or above about 130%; inactive = in between;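 note: Galphao activated as the GDP aluminium fluoride complex binding bead-coupled RGS16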
RGS4-Gao confirm: RGS4-Galphao interaction regulation, single point confirmation. AID 1840. RGS4-Galphao binding, multiplexed bead flow cytometry; actives lie on both sides. 1,700 tested, 4% active. shares compounds with RGS16-Gao HTS. binding response (% of control), % at 10 µM; in the data active = binding response below about 74% or above about 130%; inactive = in between
RGS19-Gao conf: confirmation of regulators of human RGS19-Galphao interaction. shares compounds with RGS16-Gao HTS. bead-based flow cytometry RGS19-Galphao binding; actives lie on both sides. response (percent of control binding), % at 10 µM. 1,700 tested, 5% active. AID 1841; in the data active = response below about 50% or above about 160%; inactive = in between
Numbers stand for hits; 0 = inactive; ? = inconclusive; - = no result given; [ ] = dose if it differs, or a comment. Rows were chosen to be rich in hits. Some 1.2% of all compounds tested hit in one or more screens of this group. Unless noted, the rule behind the calls is not given here.

SMILES	RGS8-Gao	RGS7-Gao	GSH fluor	RGS16-Gao HTS	Avidin bead fluor	RGS4-Gao reg	Biotin-avidin	RGS8-Gao single	RGS7-Gao single	RGS16-Gao single	RGS4-Gao confirm	RGS19-Gao conf	others
Cc1ccc(C2C3=C(CC(C)(C)CC3=O)Nc3onc(C)c32)cc1 (stereo unspecified)	-	0	0	0	-	0	0	0	0	0	0	0
CC(=O)N1CC=C2C(C#N)=C(N)C(C#N)(C#N)C(CCc3ccccc3)C2C1 (stereo unspecified)	-	-	0	-	-	-	0	0	0	0	0	0
CC1=NN(c2cccc(C(=O)O)c2)C(=O)/C1=C\C=C/c1ccccc1	0	0	0	0	0	0	-	-	-	-	-	-
CCS(=O)(=O)c1ccc2oc(SCC(=O)Nc3ccc(OC)c(OC)c3)nc2c1	0	0	0	0	0	0	-	-	-	-	-	-
COc1ccc2c(C)cc(SCc3c(C)noc3C)nc2c1	153.6[activator]	0	0	0	0	0	-	-	-	-	-	-	RGS-Gao=113.9
CCC(CO)[n+]1c(C)cc(/C=C2\Sc3ccccc3N2Cc2ccccc2)cc1C (stereo unspecified)	0	0	0	0	0	0	-	-	-	-	-	-
CSc1nnc(-c2cc(C)on2)n1-c1ccccc1	0	0	0	0	0	0	-	-	-	-	-	-
Cc1cc(=S)cc(C)n1CCO	53.4	0	0	0	0	0	0	0	0	0	0	0	RGS-Gao=100.0
O=c1c2ccccc2sn1-c1ccccc1	18	0	0	-5.3	0	0	0	25	0	0.1	0	-0.4	RGS-Gao=78
COc1c(Cl)cc(Cl)cc1/C=C/C(=O)c1ccc(NC(=O)c2cccs2)cc1	22	16	0	9.2	0	25	0	0	0	0	0	0
COCCCNC(=O)COc1ccc(S(=O)(=O)NCc2ccccc2)cc1Cl	407[activator]	275[activator]	0	0	0	314[activator]	0	0	0	0	0	0
CCC(CC)C(=O)Nc1cccc(C(=O)c2ccccc2)c1	0	0	0	0	0	0	-	-	-	-	-	-
CC(/C=C(\NC(=O)c1ccccc1)C(=O)N=Nc1c(O)[nH]c2ccc(C)cc12)=C\c1ccccc1	0	0	0	0	0	0	-	-	-	-	-	-
CCn1c(/C=C/N(C(C)=O)c2ccccc2)[n+](CC)c2ccc(Cl)cc21	0	0	0	0	0	0	-	-	-	-	-	-
C=C(C)CC(NCCc1ccccc1)c1ccco1 (stereo unspecified)	0	0	0	0	0	156[activator]	0	0	0	0	0	0
CCn1nnnc1NCc1ccc(N2CCCC2)cc1	0	0	0	0	0	34.8	0	0	0	0	0	0
O=C(CCC(=O)OCc1ccc(Cl)cc1)Nc1cccc([N+](=O)[O-])c1	58	46	0	0	0	0	-	-	-	-	-	-	RGS-Gao=51
O=C(Nc1cccc(O)c1)c1noc2c1CCCCC2	-	-	0	-	-	-	0	0	0	0	0	0
CN(c1ccccc1)S(=O)(=O)c1cccc(NC(=O)CN2CCCc3ccccc32)c1	0	?	-	178[activator]	0	0	0	0	131[activator]	0	0	0	RGS-Gao=141
CC(C)(C)c1nnc2sc(SCC(=O)c3ccccc3)nn2c1=O	0	0	0	0	0	0	-	-	-	-	-	-
Cc1cc(Oc2ccccc2)nc(-c2ccccc2)n1	0	0	0	0	0	0	-	-	-	-	-	-
O=C(NCc1ccccc1)c1cc2ccccc2o1	0	0	0	0	0	0	-	-	-	-	-	-
Cc1cccc(NC2=C(Cl)C(=O)OC2NC(=O)c2ccccc2)c1 (stereo unspecified)	0	0	0	0	0	0	-	-	-	-	-	-
CCCCNC(=O)c1ccc(N2CCC3(CC2)OCCO3)c([N+](=O)[O-])c1	0	0	0	21	0	0	0	0	0	0	0	0	RGS-Gao=94
CCc1ccc2c(c1)cc(CN(C(=S)Nc1cccc(C)c1)C1CC1)c1nnnn12	0	0	0	0	0	0	-	-	-	-	-	-
SMILES	RGS8-Gao	RGS7-Gao	GSH fluor	RGS16-Gao HTS	Avidin bead fluor	RGS4-Gao reg	Biotin-avidin	RGS8-Gao single	RGS7-Gao single	RGS16-Gao single	RGS4-Gao confirm	RGS19-Gao conf	others
Cc1cc(C)c2c(CC(=O)NC(C)C)coc2c1	151[activator]	0	0	0	0	0	0	0	0	0	0	0	RGS-Gao=141
CC(C)CSc1ccc(S(=O)(=O)NCC(=O)O)cc1[N+](=O)[O-]	0	278[activator]	0	0	169	0	0	0	0	0	0	0	RGS-Gao=125
Cc1ccc(C(=O)COC(=O)c2cc(Cl)nc3ccccc23)cc1C	157.6[activator]	0	0	0	0	0	-	-	-	-	-	-	RGS-Gao=129.9
COC(=O)C1=C(C)N(Cc2ccco2)C(=O)/C1=C\c1ccc(N(C)C)cc1	0	0	0	230.9[activator]	0	0	0	0	0	0	0	0	RGS-Gao=110.8
Cc1ccc(S(=O)(=O)NCc2ccc(C(=O)NCc3cccnc3)cc2)cc1	0	0	0	0	0	0	-	-	-	-	-	-
OC(CNCc1ccc(Cl)cc1)C(F)(F)F (stereo unspecified)	0	0	0	0	0	0	-	-	-	-	-	-
CCN=C1SC(CC(=O)NCC)C(=O)N1CC (stereo unspecified)	0	213[activator]	0	0	74	259[activator]	0	0	0	0	0	0
Cc1nc2c(=O)oc3ccccc3c2n1-c1ccccc1	140.8[activator]	0	0	0	0	0	-	-	-	-	-	-	RGS-Gao=128.3
Cc1cc2nc3c(nc2cc1C)C(O)=C3O	0	?	-	0	0	0	-	-	-	-	-	-
COC(=O)c1ccccc1OCCCCN1CC(C)OC(C)C1 (stereo unspecified)	0	254[activator]	0	0	173	0	0	0	59	0	70	46	RGS-Gao=113
Cc1nn(-c2ccc(F)cc2)c2sc(C(=O)OC3CCOC3=O)cc12 (stereo unspecified)	-	-	0	-	-	-	0	0	0	0	0	0
C=C1SC(=Nc2c(C)cccc2Cl)N(C(=O)c2sc3ccccc3c2Cl)C12CCCCC2	0	?	-	0	0	0	-	-	-	-	-	-
